In the library only some 4% were active in any assay of this set; here they are far more common.
KKLEB cytotox: cytotoxicity in KKLEB CF airway cells, primary screen, cytotoxicity control for CF NF-kB inhibitor project, cell-based, uHTS, fluorescence assay plates; KKLEB CF airway cells viability, ATPlite luminescence, overnight; stronger effect = lower value; cells stimulated with P. aeruginosa culture filtrate; 360,000 tested, 0.36% active; activity change (cytotoxicity), % at 5 µM;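 active means corrected activity change at or below -50% at 5 µM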
Peg3 prom inh: Peg3 promoter-driven luciferase inhibitors, primary screen, cell-based, HeLa, luciferase luminescence; HeLa PEG-Prom luciferase reporter, overnight; inhibition, % at 20 µM; 360,000 tested, 1.7% active; AID 588405, 2011;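 active means inhibition of at least 50% at 20 µM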
HIF-2a inh: HIF-2a reporter inhibitors, primary screen, luminescence, 786-0 RCC cells. 786-0 RCC cells HIF-2a reporter, luciferase luminescence, overnight. inhibition, % at 18.8 µM. 360,000 tested, 0.72% active. AID 624352, 2012;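 active means inhibition of the luminescence signal of 40% or more relative to plate controls, in a single-dose primary screen at 18.75 µM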
TWEAK Fn14 block: inhibitors of TWEAK-Fn14 signaling, primary screen, luciferase reporter cells, uHTS. 360,000 tested, 2% active. AID 1159606, 2016. TWEAK-stimulated Fn14 reporter cells, luciferase luminescence, 8 h. inhibition, % at 10 µM; in the data active means inhibition above about 50%
TROY signal inh: inhibitors of TROY-driven NF-kB signaling, primary screen, Q293 LMP1-TROYcd cells, NF-kB luciferase, uHTS. Q293 LMP1-TROYcd NF-kB luciferase reporter, 4 h. 360,000 tested, 0.98% active. inhibition, % at 10 µM;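 active means compounds whose plate-normalised and pattern-corrected inhibition of the luciferase reporter signal at the single screening dose is 50% or more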
CF NFkB inh: inhibitors of PAF-induced NF-kB signaling, primary screen, cell-based, GFP fluorescence, uHTS; KKLEB NF-kB-GFP reporter, GFP fluorescence overnight; inhibition, % at 5 µM; 360,000 tested, 0.86% active; AID 588850, 2011;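 active means at least 50% inhibition at 5 µM, scaled per plate between neutral and stimulator controls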;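 further: PAF is a Pseudomonas aeruginosa culture filtrate used as stimulus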
HIF-2a conf: HIF-2a reporter inhibitor retest, confirmation, luminescence, 786-0 RCC cells | inhibition, % at 18.8 µM | 1,800 tested, 56% active | shares compounds with HIF-2a inh | HIF-2a luciferase reporter luminescence, overnight;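 active means mean inhibition across four replicates of at least 40 percent at the single tested concentration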
HIF-1a counter: HIF-1a luciferase reporter signal reduction – MiaPaCa-2 cells, single concentration, counter-screen for HIF-2a inhibitor project, confirmation; 1,800 tested, 72% active; MiaPaCa-2 HIF-1a luciferase reporter, desferoxamine, overnight; AID 651589, 2012; inhibition, % at 18.8 µM; shares compounds with HIF-2a inh;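 active means mean inhibition of the reporter signal across four replicates at the single tested dose of 50% or more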
A number is an active result.

How did COc1ccc(C(=O)Cn2c(C(=O)/C=C/c3ccccc3)nc3ccccc32)cc1 do in these assays?
KKLEB cytotox: inactive; Peg3 prom inh: inactive; HIF-2a inh: 40; TWEAK Fn14 block: inactive; TROY signal inh: inactive; CF NFkB inh: inactive; HIF-2a conf: inactive; HIF-1a counter: 102

What do the screens show for `O=C(/C=C/c1ccc(F)cc1)c1ccccc1Br`?
KKLEB cytotox: inactive; Peg3 prom inh: 104; HIF-2a inh: 59; TWEAK Fn14 block: 63; TROY signal inh: inactive; CF NFkB inh: 57; HIF-2a conf: 43; HIF-1a counter: 106

Results for COC(=O)CSc1nc(N)c(C#N)c(-c2ccc(O)cc2)c1C#N ?
KKLEB cytotox: inactive; Peg3 prom inh: inactive; HIF-2a inh: 40; TWEAK Fn14 block: inactive; TROY signal inh: inactive; CF NFkB inh: inactive; HIF-2a conf: inactive; HIF-1a counter: inactive

How did CCOc1ccc(CN2CCN(Cc3cccc4nonc34)CC2CCO)cc1 (configuration not stated) do in these assays?
KKLEB cytotox: inactive; Peg3 prom inh: inactive; HIF-2a inh: inactive; TWEAK Fn14 block: inactive; TROY signal inh: inactive; CF NFkB inh: inactive

What do the screens show for `CCOC(=O)c1cccc(NC(=O)CCNS(=O)(=O)c2cc(Br)cnc2N)c1`?
KKLEB cytotox: inactive; Peg3 prom inh: inactive; HIF-2a inh: inactive; TWEAK Fn14 block: inactive; TROY signal inh: inactive; CF NFkB inh: inactive

How did Cc1ccc(S(=O)(=O)N(C)C)cc1NC(=S)NC12CC3CC(CC(C3)C1)C2 do in these assays?
KKLEB cytotox: inactive; Peg3 prom inh: inactive; HIF-2a inh: inactive; TWEAK Fn14 block: inactive; TROY signal inh: inactive; CF NFkB inh: inactive

How did O=C(Nc1ccc(NC(=S)NC(=O)c2ccco2)cc1)c1ccc(Br)cc1 do in these assays?
KKLEB cytotox: inactive; Peg3 prom inh: inactive; HIF-2a inh: 57; TWEAK Fn14 block: inactive; TROY signal inh: inactive; CF NFkB inh: inactive; HIF-2a conf: 64; HIF-1a counter: inactive

Results for Cc1c(-c2ccccc2)n(O)c(-c2ccc(N(C)C)cc2)[n+]1[O-] ?
KKLEB cytotox: inactive; Peg3 prom inh: inactive; HIF-2a inh: inactive; TWEAK Fn14 block: inactive; TROY signal inh: inactive; CF NFkB inh: inactive

What do the screens show for `CC(C)(C)c1cc(C2=CSC3=NCCN23)cc(C(C)(C)C)c1O`?
KKLEB cytotox: inactive; Peg3 prom inh: inactive; HIF-2a inh: inactive; TWEAK Fn14 block: inactive; TROY signal inh: inactive; CF NFkB inh: inactive

How did O=C(Cn1ncc(Cl)c(Cl)c1=O)NCC1CCCCC1 do in these assays?
KKLEB cytotox: -72.6; Peg3 prom inh: 107.6; HIF-2a inh: 96.8; TWEAK Fn14 block: 96.6; TROY signal inh: inactive; CF NFkB inh: 94.8; HIF-2a conf: 90.9; HIF-1a counter: 104.9

Results for CCSC1(SCC)N=C(N)C2(C#N)C(c3ccc(F)cc3)C12C#N (configuration not stated) ?
KKLEB cytotox: inactive; Peg3 prom inh: 107; HIF-2a inh: 49; TWEAK Fn14 block: inactive; CF NFkB inh: inactive; HIF-2a conf: 59; HIF-1a counter: 93
